# Test results from the supplement of paper PMC4466140.
# Target: AgAbp1
# Assay: SPOT peptide array binding signal intensity (averaged, normalized) (arbitrary units (background-subtracted, floor 0; scale differs between SH3 domains)); higher = stronger binding of the SH3 domain to the peptide
# Procedure, shortened: (§1)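 GST-SH3 fusions from four yeast species, purified on glutathione Sepharose, were incubated at 10 μg/ml overnight at 4°C on membranes of synthetic 15-mer peptides in which cysteines were replaced with serines. Binding signal is the normalized, background-subtracted spot intensity averaged over replicates, in domain-specific arbitrary units.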
row,Binder,SPOT peptide array binding signal intensity
1,RKNRAPPQRPRFNRE,777

# Target: AgBbc1
# Assay: as above
# Procedure, shortened: as §1
row,Binder,SPOT peptide array binding signal intensity
1,RKNRAPPQRPRFNRE,536

# Target: AgBem1-D1
# Assay: as above
# Procedure, shortened: as §1
row,Binder,SPOT peptide array binding signal intensity
1,RKNRAPPQRPRFNRE,379

# Target: AgBzz1-D1
# Assay: as above
# Procedure, shortened: as §1
row,Binder,SPOT peptide array binding signal intensity
1,RKNRAPPQRPRFNRE,248

# Target: AgBzz1-D2
# Assay: as above
# Procedure, shortened: as §1
row,Binder,SPOT peptide array binding signal intensity
1,RKNRAPPQRPRFNRE,220

# Target: AgCyk3
# Assay: as above
# Procedure, shortened: as §1
row,Binder,SPOT peptide array binding signal intensity
1,RKNRAPPQRPRFNRE,7

# Target: AgFus1
# Assay: as above
# Procedure, shortened: as §1
row,Binder,SPOT peptide array binding signal intensity
1,RKNRAPPQRPRFNRE,404

# Target: AgHof1
# Assay: as above
# Procedure, shortened: as §1
row,Binder,SPOT peptide array binding signal intensity
1,RKNRAPPQRPRFNRE,117

# Target: AgHse1
# Assay: as above
# Procedure, shortened: as §1
row,Binder,SPOT peptide array binding signal intensity
1,RKNRAPPQRPRFNRE,469

# Target: AgLsb1
# Assay: as above
# Procedure, shortened: as §1
row,Binder,SPOT peptide array binding signal intensity
1,RKNRAPPQRPRFNRE,267

# Target: AgLsb4
# Assay: as above
# Procedure, shortened: as §1
row,Binder,SPOT peptide array binding signal intensity
1,RKNRAPPQRPRFNRE,71

# Target: AgMyo5
# Assay: as above
# Procedure, shortened: as §1
row,Binder,SPOT peptide array binding signal intensity
1,RKNRAPPQRPRFNRE,2.5

# Target: AgNbp2
# Assay: as above
# Procedure, shortened: as §1
row,Binder,SPOT peptide array binding signal intensity
1,RKNRAPPQRPRFNRE,1890

# Target: AgRvs167
# Assay: as above
# Procedure, shortened: as §1
row,Binder,SPOT peptide array binding signal intensity
1,RKNRAPPQRPRFNRE,8.33

# Target: AgSho1
# Assay: as above
# Procedure, shortened: as §1
row,Binder,SPOT peptide array binding signal intensity
1,RKNRAPPQRPRFNRE,47.5

# Target: AgSla1-D1-D2
# Assay: as above
# Procedure, shortened: as §1
row,Binder,SPOT peptide array binding signal intensity
1,RKNRAPPQRPRFNRE,320

# Target: AgSla1-D3
# Assay: as above
# Procedure, shortened: as §1
row,Binder,SPOT peptide array binding signal intensity
1,RKNRAPPQRPRFNRE,39.2

# Target: CaAbp1-D1
# Assay: as above
# Procedure, shortened: as §1
row,Binder,SPOT peptide array binding signal intensity
1,RKNRAPPQRPRFNRE,976

# Target: CaAbp1-D2
# Assay: as above
# Procedure, shortened: as §1
row,Binder,SPOT peptide array binding signal intensity
1,RKNRAPPQRPRFNRE,788

# Target: CaBbc1
# Assay: as above
# Procedure, shortened: as §1
row,Binder,SPOT peptide array binding signal intensity
1,RKNRAPPQRPRFNRE,945

# Target: CaBem1-D1
# Assay: as above
# Procedure, shortened: as §1
row,Binder,SPOT peptide array binding signal intensity
1,RKNRAPPQRPRFNRE,39

# Target: CaBzz1-D1
# Assay: as above
# Procedure, shortened: as §1
row,Binder,SPOT peptide array binding signal intensity
1,RKNRAPPQRPRFNRE,2100

# Target: CaBzz1-D2
# Assay: as above
# Procedure, shortened: as §1
row,Binder,SPOT peptide array binding signal intensity
1,RKNRAPPQRPRFNRE,1120

# Target: CaCyk3
# Assay: as above
# Procedure, shortened: as §1
row,Binder,SPOT peptide array binding signal intensity
1,RKNRAPPQRPRFNRE,642

# Target: CaFus1
# Assay: as above
# Procedure, shortened: as §1
row,Binder,SPOT peptide array binding signal intensity
1,RKNRAPPQRPRFNRE,706

# Target: CaHof1
# Assay: as above
# Procedure, shortened: as §1
row,Binder,SPOT peptide array binding signal intensity
1,RKNRAPPQRPRFNRE,0.5

# Target: CaHse1
# Assay: as above
# Procedure, shortened: as §1
row,Binder,SPOT peptide array binding signal intensity
1,RKNRAPPQRPRFNRE,89.8

# Target: CaLsb1
# Assay: as above
# Procedure, shortened: as §1
row,Binder,SPOT peptide array binding signal intensity
1,RKNRAPPQRPRFNRE,7

# Target: CaLsb4
# Assay: as above
# Procedure, shortened: as §1
row,Binder,SPOT peptide array binding signal intensity
1,RKNRAPPQRPRFNRE,646

# Target: CaMyo5
# Assay: as above
# Procedure, shortened: as §1
row,Binder,SPOT peptide array binding signal intensity
1,RKNRAPPQRPRFNRE,9.25

# Target: CaNbp2
# Assay: as above
# Procedure, shortened: as §1
row,Binder,SPOT peptide array binding signal intensity
1,RKNRAPPQRPRFNRE,1020

# Target: CaRvs167
# Assay: as above
# Procedure, shortened: as §1
row,Binder,SPOT peptide array binding signal intensity
1,RKNRAPPQRPRFNRE,26.5

# Target: CaRvs167-3
# Assay: as above
# Procedure, shortened: as §1
row,Binder,SPOT peptide array binding signal intensity
1,RKNRAPPQRPRFNRE,28.5

# Target: CaSho1
# Assay: as above
# Procedure, shortened: as §1
row,Binder,SPOT peptide array binding signal intensity
1,RKNRAPPQRPRFNRE,117

# Target: CaSla1-D1-D2
# Assay: as above
# Procedure, shortened: as §1
row,Binder,SPOT peptide array binding signal intensity
1,RKNRAPPQRPRFNRE,752

# Target: CaSla1-D3
# Assay: as above
# Procedure, shortened: as §1
row,Binder,SPOT peptide array binding signal intensity
1,RKNRAPPQRPRFNRE,15

# Target: ScAbp1
# Assay: as above
# Procedure, shortened: as §1
row,Binder,SPOT peptide array binding signal intensity
1,RKNRAPPQRPRFNRE,369

# Target: ScBbc1
# Assay: as above
# Procedure, shortened: as §1
row,Binder,SPOT peptide array binding signal intensity
1,RKNRAPPQRPRFNRE,290

# Target: ScBem1-D1
# Assay: as above
# Procedure, shortened: as §1
row,Binder,SPOT peptide array binding signal intensity
1,RKNRAPPQRPRFNRE,112

# Target: ScBzz1-D1
# Assay: as above
# Procedure, shortened: as §1
row,Binder,SPOT peptide array binding signal intensity
1,RKNRAPPQRPRFNRE,46

# Target: ScBzz1-D2
# Assay: as above
# Procedure, shortened: as §1
row,Binder,SPOT peptide array binding signal intensity
1,RKNRAPPQRPRFNRE,26

# Target: ScCyk3
# Assay: as above
# Procedure, shortened: as §1
row,Binder,SPOT peptide array binding signal intensity
1,RKNRAPPQRPRFNRE,88

# Target: ScFus1
# Assay: as above
# Procedure, shortened: as §1
row,Binder,SPOT peptide array binding signal intensity
1,RKNRAPPQRPRFNRE,209

# Target: ScHof1
# Assay: as above
# Procedure, shortened: as §1
row,Binder,SPOT peptide array binding signal intensity
1,RKNRAPPQRPRFNRE,2.5

# Target: ScHse1
# Assay: as above
# Procedure, shortened: as §1
row,Binder,SPOT peptide array binding signal intensity
1,RKNRAPPQRPRFNRE,761

# Target: ScLsb1
# Assay: as above
# Procedure, shortened: as §1
row,Binder,SPOT peptide array binding signal intensity
1,RKNRAPPQRPRFNRE,162

# Target: ScLsb2
# Assay: as above
# Procedure, shortened: as §1
row,Binder,SPOT peptide array binding signal intensity
1,RKNRAPPQRPRFNRE,196

# Target: ScLsb3
# Assay: as above
# Procedure, shortened: as §1
row,Binder,SPOT peptide array binding signal intensity
1,RKNRAPPQRPRFNRE,622

# Target: ScLsb4
# Assay: as above
# Procedure, shortened: as §1
row,Binder,SPOT peptide array binding signal intensity
1,RKNRAPPQRPRFNRE,34.5

# Target: ScMyo3
# Assay: as above
# Procedure, shortened: as §1
row,Binder,SPOT peptide array binding signal intensity
1,RKNRAPPQRPRFNRE,8.5

# Target: ScMyo5
# Assay: as above
# Procedure, shortened: as §1
row,Binder,SPOT peptide array binding signal intensity
1,RKNRAPPQRPRFNRE,10

# Target: ScNbp2
# Assay: as above
# Procedure, shortened: as §1
row,Binder,SPOT peptide array binding signal intensity
1,RKNRAPPQRPRFNRE,4060

# Target: ScPex13
# Assay: as above
# Procedure, shortened: as §1
row,Binder,SPOT peptide array binding signal intensity
1,RKNRAPPQRPRFNRE,128

# Target: ScRvs167
# Assay: as above
# Procedure, shortened: as §1
row,Binder,SPOT peptide array binding signal intensity
1,RKNRAPPQRPRFNRE,192

# Target: ScSho1
# Assay: as above
# Procedure, shortened: as §1
row,Binder,SPOT peptide array binding signal intensity
1,RKNRAPPQRPRFNRE,979

# Target: ScSla1-D1-D2
# Assay: as above
# Procedure, shortened: as §1
row,Binder,SPOT peptide array binding signal intensity
1,RKNRAPPQRPRFNRE,1390

# Target: ScSla1-D3
# Assay: as above
# Procedure, shortened: as §1
row,Binder,SPOT peptide array binding signal intensity
1,RKNRAPPQRPRFNRE,30.2

# Target: SpAbp1-D1
# Assay: as above
# Procedure, shortened: as §1
row,Binder,SPOT peptide array binding signal intensity
1,RKNRAPPQRPRFNRE,634

# Target: SpBbc1
# Assay: as above
# Procedure, shortened: as §1
row,Binder,SPOT peptide array binding signal intensity
1,RKNRAPPQRPRFNRE,25.5

# Target: SpBzz1-D1
# Assay: as above
# Procedure, shortened: as §1
row,Binder,SPOT peptide array binding signal intensity
1,RKNRAPPQRPRFNRE,707

# Target: SpBzz1-D2
# Assay: as above
# Procedure, shortened: as §1
row,Binder,SPOT peptide array binding signal intensity
1,RKNRAPPQRPRFNRE,23

# Target: SpCyk3
# Assay: as above
# Procedure, shortened: as §1
row,Binder,SPOT peptide array binding signal intensity
1,RKNRAPPQRPRFNRE,9.5

# Target: SpHof1
# Assay: as above
# Procedure, shortened: as §1
row,Binder,SPOT peptide array binding signal intensity
1,RKNRAPPQRPRFNRE,200

# Target: SpHof1-2
# Assay: as above
# Procedure, shortened: as §1
row,Binder,SPOT peptide array binding signal intensity
1,RKNRAPPQRPRFNRE,13.5

# Target: SpHof1-3
# Assay: as above
# Procedure, shortened: as §1
row,Binder,SPOT peptide array binding signal intensity
1,RKNRAPPQRPRFNRE,286

# Target: SpHse1
# Assay: as above
# Procedure, shortened: as §1
row,Binder,SPOT peptide array binding signal intensity
1,RKNRAPPQRPRFNRE,253

# Target: SpLsb1
# Assay: as above
# Procedure, shortened: as §1
row,Binder,SPOT peptide array binding signal intensity
1,RKNRAPPQRPRFNRE,190

# Target: SpLsb4
# Assay: as above
# Procedure, shortened: as §1
row,Binder,SPOT peptide array binding signal intensity
1,RKNRAPPQRPRFNRE,707

# Target: SpMyo1
# Assay: as above
# Procedure, shortened: as §1
row,Binder,SPOT peptide array binding signal intensity
1,RKNRAPPQRPRFNRE,14

# Target: SpNbp2
# Assay: as above
# Procedure, shortened: as §1
row,Binder,SPOT peptide array binding signal intensity
1,RKNRAPPQRPRFNRE,307

# Target: SpPex13
# Assay: as above
# Procedure, shortened: as §1
row,Binder,SPOT peptide array binding signal intensity
1,RKNRAPPQRPRFNRE,32

# Target: SpRvs167
# Assay: as above
# Procedure, shortened: as §1
row,Binder,SPOT peptide array binding signal intensity
1,RKNRAPPQRPRFNRE,67.8

# Target: SpSla1-D1-D2
# Assay: as above
# Procedure, shortened: as §1
row,Binder,SPOT peptide array binding signal intensity
1,RKNRAPPQRPRFNRE,48

# Target: SpSla1-D3
# Assay: as above
# Procedure, shortened: as §1
row,Binder,SPOT peptide array binding signal intensity
1,RKNRAPPQRPRFNRE,7
